# Data from PubChem BioAssay (EPA / NIEHS).
# Records with an inconclusive call do not appear. Activity calls are given as the source filed them. How the source made its calls, unless noted: active means hit-call score of the fitted dose curve at least 0.9, where 1 is the maximum; inactive means score below 0.9.
# How the values were obtained:
# [1] = target: Myc proto-oncogene protein (Homo sapiens) (UniProt P01106); assay: ATG_Myc_CIS: Attagene CIS-FACTORIAL HepG2 Assay for human Myelocytomatosis (Myc) Proto-Oncogene Transcription Factor (AID 2282990); conditions: HepG2, Attagene cis-reporter transcription factor activity; actives raise or lower the signal
# Summary of the method: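 HepG2, transient MRTU transfection (cis promoters, endogenous TFs); 24 h dosing; TriZol RNA → oligo(dT) RT → PCR → 6-FAM primer extension → HpaI cut → CE. Bidirectional fit vs DMSO.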
# [2] = ATG_NF_kB_CIS: Attagene CIS-FACTORIAL HepG2 Assay for human Nuclear Factor Kappa B (NF-kB) (AID 2282991); conditions: HepG2 Attagene cis-factorial NF-kB reporter mRNA; actives raise or lower the signal
# Summary of the method: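 HepG2 cells transfected with cis-promoter-driven reporter units, so endogenous transcription factor activity is measured. Reporter mRNA quantified 24 h after dosing by RT-PCR and capillary electrophoresis, with bidirectional fitting against DMSO.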
# [3] = ATG_NRF2_ARE_CIS: Attagene CIS-FACTORIAL HepG2 Assay for human Nuclear Factor Erythroid 2 Related Factor 2 (NFR2) response to Antioxidant Response Elements (ARE) (AID 2282992); conditions: HepG2 Attagene ARE/NRF2 reporter, transcription factor activity; actives raise or lower the signal;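 on AC50: reporter mRNA level measured by RT-PCR and capillary electrophoresis fluorescence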
# Summary of the method: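 HepG2 cells transiently transfected with multiplexed cis-regulated reporter transcription units measure endogenous transcription factor activity. Reporter mRNA at 24 h is quantified by RT-PCR, fluorescent labelling and capillary electrophoresis, with bidirectional fitting relative to DMSO.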
# [4] = ATG_Oct_MLP_CIS: Attagene CIS-FACTORIAL HepG2 Assay for human Octamer-Binding Transcription Factor (Oct) (AID 2282993); conditions: HepG2 Attagene cis-factorial Oct reporter, mRNA; actives raise or lower the signal
# Summary of the method: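 Transient MRTU transfection of HepG2 → 24 h compound treatment → RNA isolation, reverse transcription, PCR → 6-FAM primer extension, HpaI digest → capillary electrophoresis. Activity fitted both directions against DMSO.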
# [5] = target: Cellular tumor antigen p53 (Homo sapiens) (UniProt P04637); assay: ATG_p53_CIS: Attagene CIS-FACTORIAL HepG2 Assay for human p53 Transcription Factor (AID 2282994); conditions: HepG2 p53 cis-element reporter, Attagene mRNA; actives raise or lower the signal
# Summary of the method: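 HepG2 cells transiently transfected with multiplexed cis-regulated reporter transcription units read endogenous TF activity. After 24 h compound exposure, reporter mRNA was quantified by RT-PCR, fluorescent labelling, HpaI digestion and capillary electrophoresis; bidirectional fits versus DMSO baseline.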
# [6] = target: human Peroxisome Proliferator-activated Receptor delta (PPARd), PPARD (gene 5467) (UniProt Q03181); assay: ATG_PPARd_TRANS: Attagene TRANS-FACTORIAL HepG2 Assay for human Peroxisome Proliferator-activated Receptor delta (PPARd) (AID 2283002; active means hit-call score of the fitted dose curve at least 0.9, where 1 is the maximum)
# Summary of the method: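 Transient HepG2 transfection (multiple GAL4-UAS RTUs, chimeric receptor-Gal4); 24 h dosing; total RNA → oligo(dT) RT → PCR → 6-FAM primer extension → HpaI cut → CE. Positive direction vs DMSO.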
# [7] = target: Peroxisome proliferator-activated receptor gamma (Homo sapiens) (UniProt P37231); assay: ATG_PPARg_TRANS: Attagene TRANS-FACTORIAL HepG2 Assay for human Peroxisome Proliferator-activated Receptor-gamma (PPARg) (AID 2283007; active means hit-call score of the fitted dose curve at least 0.9, where 1 is the maximum)
# Summary of the method: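 HepG2 cells are transiently transfected with GAL4-UAS reporter units driven by chimeric NR-Gal4 fusions and dosed for 24 h. Reporter mRNA is quantified by RT-PCR, 6-FAM labelling, HpaI digestion and capillary electrophoresis. Induction is scored against DMSO.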
# [8] = target: Nuclear receptor subfamily 1 group I member 2 (Homo sapiens) (UniProt O75469); assay: ATG_PXR_TRANS: Attagene TRANS-FACTORIAL HepG2 Assay for human Pregnane X Receptor (PXR) (AID 2283008; active means hit-call score of the fitted dose curve at least 0.9, where 1 is the maximum)
# Summary of the method: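 HepG2 cells transiently transfected with multiple reporter units, here a PXR-GAL4 chimera driving a GAL4-UAS reporter; 24 h compound exposure. Reporter mRNA measured by RT-PCR, FAM labelling and capillary electrophoresis; gain of signal fitted against DMSO baseline.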
# [9] = target: human Peroxisome Proliferator-activated Receptor alpha (PPARa), PPARA (gene 5465) (UniProt Q07869); assay: ATG_PPARa_TRANS: Attagene TRANS-FACTORIAL HepG2 Assay for human Peroxisome Proliferator-activated Receptor alpha (PPARa) (AID 2283001; active means hit-call score of the fitted dose curve at least 0.9, where 1 is the maximum;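 on AC50: potency for gain of reporter signal over DMSO so agonist or activator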)
# Summary of the method: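 Read-out is fluorescence of reporter cDNA fragments resolved by capillary electrophoresis after RT-PCR. Human HepG2 liver cells carried transfected PPARa-Gal4 chimera and GAL4-UAS reporter units, treated 24 h; activity scored as increase over DMSO.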
# [10] = target: human Retinoic Acid Receptor beta (RARb), RARB (gene 5915) (UniProt P10826); assay: ATG_RARb_TRANS: Attagene TRANS-FACTORIAL HepG2 Assay for human Retinoic Acid Receptor beta (AID 2283004; active means hit-call score of the fitted dose curve at least 0.9, where 1 is the maximum)
# Summary of the method: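 Induction of reporter mRNA from a chimeric RARb-Gal4 construct was measured by RT-PCR, FAM labelling, HpaI digestion and capillary electrophoresis. Measurements followed 24 h compound treatment of transiently transfected human HepG2 liver cells, with DMSO as baseline.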
# [11] = target: human Retinoic Acid Receptor gamma (RARg), RARG (gene 5916) (UniProt P13631); assay: ATG_RARg_TRANS: Attagene TRANS-FACTORIAL HepG2 Assay for human Retinoic Acid Receptor gamma (RARg) (AID 2283009; active means hit-call score of the fitted dose curve at least 0.9, where 1 is the maximum)
# Summary of the method: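 Transient transfection of HepG2 with multi-reporter constructs, then 24 h chemical treatment. Total RNA isolated, reverse-transcribed, PCR-amplified, fluorescently labelled and resolved by capillary electrophoresis; activity scored as mRNA induction versus DMSO.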
# [12] = target: Retinoic acid receptor alpha (Homo sapiens) (UniProt P10276); assay: ATG_RARa_TRANS: Attagene TRANS-FACTORIAL HepG2 Assay for human Retinoic Acid Receptor alpha (RARa) (AID 2283005; active means hit-call score of the fitted dose curve at least 0.9, where 1 is the maximum)
# Summary of the method: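 Reporter transcripts, measured by RT-PCR with fluorescent labeling and capillary electrophoresis after 24 h dosing, reflect activity of an exogenous human RARa–GAL4 fusion in transiently transfected HepG2. Fitted for increase relative to DMSO.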
# [13] = target: human RAR-related Orphan Receptor beta (RORb), RORB (gene 6096) (UniProt Q92753); assay: ATG_RORb_TRANS: Attagene TRANS-FACTORIAL HepG2 Assay for human RAR-related Orphan Receptor beta (RORb) (AID 2283010; active means hit-call score of the fitted dose curve at least 0.9, where 1 is the maximum)
# Summary of the method: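 Readout is reporter-gene mRNA induction, detected as fluorescence after RT-PCR and capillary electrophoresis, fitted for gain of signal against DMSO controls. Transiently transfected HepG2 liver cells carrying GAL4-UAS reporter constructs were treated for 24 hours.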
# Myc proto-oncogene protein (Homo sapiens), sequence (P01106 whole entry, looked up): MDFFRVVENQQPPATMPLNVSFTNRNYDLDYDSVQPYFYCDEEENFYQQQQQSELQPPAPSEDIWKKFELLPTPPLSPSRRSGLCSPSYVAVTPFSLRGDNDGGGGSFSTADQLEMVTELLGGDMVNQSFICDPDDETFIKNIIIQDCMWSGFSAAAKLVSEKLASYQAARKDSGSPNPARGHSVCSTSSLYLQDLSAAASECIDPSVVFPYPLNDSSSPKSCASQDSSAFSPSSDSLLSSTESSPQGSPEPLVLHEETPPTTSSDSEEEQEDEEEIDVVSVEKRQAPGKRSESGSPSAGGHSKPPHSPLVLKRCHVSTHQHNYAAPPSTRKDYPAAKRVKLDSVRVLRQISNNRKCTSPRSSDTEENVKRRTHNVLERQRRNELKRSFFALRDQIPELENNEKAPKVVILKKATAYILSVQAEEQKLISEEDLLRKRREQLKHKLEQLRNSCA
# Nuclear receptor subfamily 1 group I member 2 (Homo sapiens), sequence (O75469 whole entry, looked up, the tested form may be a part): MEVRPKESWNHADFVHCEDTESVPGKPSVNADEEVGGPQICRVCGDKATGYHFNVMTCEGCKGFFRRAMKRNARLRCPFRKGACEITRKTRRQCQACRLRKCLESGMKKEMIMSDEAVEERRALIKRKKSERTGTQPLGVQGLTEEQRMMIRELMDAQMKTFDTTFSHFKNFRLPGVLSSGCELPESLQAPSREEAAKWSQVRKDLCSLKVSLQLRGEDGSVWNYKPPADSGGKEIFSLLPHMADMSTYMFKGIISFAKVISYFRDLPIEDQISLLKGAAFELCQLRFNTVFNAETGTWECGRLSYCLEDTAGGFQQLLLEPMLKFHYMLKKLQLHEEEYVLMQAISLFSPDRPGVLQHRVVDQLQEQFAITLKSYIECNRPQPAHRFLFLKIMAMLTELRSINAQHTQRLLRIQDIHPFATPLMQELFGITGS
# human Peroxisome Proliferator-activated Receptor alpha (PPARa), PPARA (gene 5465), sequence (Q07869 whole entry, looked up, the tested form may be a part): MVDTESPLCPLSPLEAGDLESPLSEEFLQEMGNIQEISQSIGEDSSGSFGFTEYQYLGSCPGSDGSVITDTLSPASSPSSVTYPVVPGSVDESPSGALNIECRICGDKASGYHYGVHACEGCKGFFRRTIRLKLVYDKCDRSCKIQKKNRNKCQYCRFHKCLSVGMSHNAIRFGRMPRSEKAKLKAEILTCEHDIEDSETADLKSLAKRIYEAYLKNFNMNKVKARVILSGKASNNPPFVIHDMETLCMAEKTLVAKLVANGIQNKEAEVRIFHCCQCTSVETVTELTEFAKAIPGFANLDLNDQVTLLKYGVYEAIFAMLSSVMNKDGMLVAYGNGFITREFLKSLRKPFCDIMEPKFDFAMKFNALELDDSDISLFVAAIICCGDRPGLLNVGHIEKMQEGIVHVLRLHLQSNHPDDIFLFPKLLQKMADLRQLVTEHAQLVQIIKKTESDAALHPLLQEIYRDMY
# human Retinoic Acid Receptor beta (RARb), RARB (gene 5915), sequence (P10826 whole entry, looked up, the tested form may be a part): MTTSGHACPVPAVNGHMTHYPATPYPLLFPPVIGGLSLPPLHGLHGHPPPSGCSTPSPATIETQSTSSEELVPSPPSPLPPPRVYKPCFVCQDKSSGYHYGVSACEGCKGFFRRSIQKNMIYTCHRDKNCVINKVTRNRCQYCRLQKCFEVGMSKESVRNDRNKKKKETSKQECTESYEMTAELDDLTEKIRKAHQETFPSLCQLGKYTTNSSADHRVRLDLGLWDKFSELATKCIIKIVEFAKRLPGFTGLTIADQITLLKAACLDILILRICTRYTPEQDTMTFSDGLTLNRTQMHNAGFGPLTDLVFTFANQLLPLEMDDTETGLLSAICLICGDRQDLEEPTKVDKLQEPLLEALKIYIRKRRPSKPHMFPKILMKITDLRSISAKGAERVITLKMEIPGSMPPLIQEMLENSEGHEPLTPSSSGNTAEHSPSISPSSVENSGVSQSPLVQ
# Cellular tumor antigen p53 (Homo sapiens), sequence (P04637 whole entry, looked up): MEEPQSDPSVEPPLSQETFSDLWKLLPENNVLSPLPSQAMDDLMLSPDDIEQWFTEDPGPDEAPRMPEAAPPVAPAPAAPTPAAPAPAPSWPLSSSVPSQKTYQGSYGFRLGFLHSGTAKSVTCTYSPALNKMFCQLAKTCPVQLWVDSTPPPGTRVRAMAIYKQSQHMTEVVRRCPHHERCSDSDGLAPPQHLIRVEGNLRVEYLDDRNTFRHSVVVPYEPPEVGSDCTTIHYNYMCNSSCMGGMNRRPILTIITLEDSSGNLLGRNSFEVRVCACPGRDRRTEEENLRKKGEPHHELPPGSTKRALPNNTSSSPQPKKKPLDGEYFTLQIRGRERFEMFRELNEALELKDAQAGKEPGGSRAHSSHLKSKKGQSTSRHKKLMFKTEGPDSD
# Retinoic acid receptor alpha (Homo sapiens), sequence (P10276 whole entry, looked up, the tested form may be a part): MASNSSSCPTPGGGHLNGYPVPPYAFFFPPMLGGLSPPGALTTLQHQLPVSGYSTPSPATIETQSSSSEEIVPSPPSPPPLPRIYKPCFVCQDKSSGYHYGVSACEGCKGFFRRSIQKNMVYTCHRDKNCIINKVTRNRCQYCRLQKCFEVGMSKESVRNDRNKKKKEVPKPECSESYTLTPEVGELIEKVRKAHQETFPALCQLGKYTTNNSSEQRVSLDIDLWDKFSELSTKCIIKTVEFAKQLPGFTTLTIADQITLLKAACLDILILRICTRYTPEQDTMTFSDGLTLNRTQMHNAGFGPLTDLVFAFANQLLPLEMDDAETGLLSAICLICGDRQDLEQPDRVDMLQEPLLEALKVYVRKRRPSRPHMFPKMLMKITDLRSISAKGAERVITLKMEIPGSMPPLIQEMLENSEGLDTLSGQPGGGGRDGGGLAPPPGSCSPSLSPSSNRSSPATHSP
# human Retinoic Acid Receptor gamma (RARg), RARG (gene 5916), sequence (P13631 whole entry, looked up): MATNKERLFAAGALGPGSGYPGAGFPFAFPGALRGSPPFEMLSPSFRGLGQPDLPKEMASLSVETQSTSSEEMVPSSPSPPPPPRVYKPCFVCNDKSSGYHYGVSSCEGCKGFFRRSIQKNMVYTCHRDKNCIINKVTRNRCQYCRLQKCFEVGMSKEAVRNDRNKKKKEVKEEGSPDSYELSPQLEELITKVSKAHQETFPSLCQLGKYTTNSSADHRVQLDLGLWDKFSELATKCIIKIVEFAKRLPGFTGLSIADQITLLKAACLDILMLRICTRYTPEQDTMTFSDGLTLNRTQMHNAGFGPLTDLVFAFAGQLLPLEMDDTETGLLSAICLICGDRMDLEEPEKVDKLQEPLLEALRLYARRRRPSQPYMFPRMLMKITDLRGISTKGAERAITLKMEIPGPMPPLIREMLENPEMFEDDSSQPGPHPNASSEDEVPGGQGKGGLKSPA
# human RAR-related Orphan Receptor beta (RORb), RORB (gene 6096), sequence (Q92753 whole entry, looked up, the tested form may be a part): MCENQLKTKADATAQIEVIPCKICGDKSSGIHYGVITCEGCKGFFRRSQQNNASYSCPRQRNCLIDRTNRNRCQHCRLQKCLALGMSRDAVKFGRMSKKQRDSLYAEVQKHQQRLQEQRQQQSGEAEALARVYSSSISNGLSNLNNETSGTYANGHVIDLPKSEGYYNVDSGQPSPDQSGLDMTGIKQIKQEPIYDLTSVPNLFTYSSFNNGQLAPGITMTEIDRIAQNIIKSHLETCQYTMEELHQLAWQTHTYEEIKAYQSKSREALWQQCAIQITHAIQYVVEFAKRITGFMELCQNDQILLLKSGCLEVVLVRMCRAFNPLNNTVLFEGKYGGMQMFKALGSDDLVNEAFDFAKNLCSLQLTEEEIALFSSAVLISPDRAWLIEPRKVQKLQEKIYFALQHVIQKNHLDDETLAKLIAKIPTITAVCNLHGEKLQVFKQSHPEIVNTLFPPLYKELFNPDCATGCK
# Peroxisome proliferator-activated receptor gamma (Homo sapiens), sequence (P37231 whole entry, looked up, the tested form may be a part): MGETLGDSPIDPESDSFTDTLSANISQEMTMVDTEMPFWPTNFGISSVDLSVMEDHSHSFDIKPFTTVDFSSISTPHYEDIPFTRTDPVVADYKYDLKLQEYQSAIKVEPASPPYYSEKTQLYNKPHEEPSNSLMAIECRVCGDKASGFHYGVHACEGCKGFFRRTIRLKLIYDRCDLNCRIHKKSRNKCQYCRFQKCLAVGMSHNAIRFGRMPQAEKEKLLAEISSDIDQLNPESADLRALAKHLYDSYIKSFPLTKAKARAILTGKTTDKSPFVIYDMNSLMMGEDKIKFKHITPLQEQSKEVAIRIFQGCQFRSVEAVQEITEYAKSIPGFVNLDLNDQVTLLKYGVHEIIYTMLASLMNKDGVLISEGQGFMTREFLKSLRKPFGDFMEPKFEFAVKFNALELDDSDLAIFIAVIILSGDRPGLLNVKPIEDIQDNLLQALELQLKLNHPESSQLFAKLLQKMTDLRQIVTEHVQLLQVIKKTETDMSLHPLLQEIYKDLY
# human Peroxisome Proliferator-activated Receptor delta (PPARd), PPARD (gene 5467), sequence (Q03181 whole entry, looked up, the tested form may be a part): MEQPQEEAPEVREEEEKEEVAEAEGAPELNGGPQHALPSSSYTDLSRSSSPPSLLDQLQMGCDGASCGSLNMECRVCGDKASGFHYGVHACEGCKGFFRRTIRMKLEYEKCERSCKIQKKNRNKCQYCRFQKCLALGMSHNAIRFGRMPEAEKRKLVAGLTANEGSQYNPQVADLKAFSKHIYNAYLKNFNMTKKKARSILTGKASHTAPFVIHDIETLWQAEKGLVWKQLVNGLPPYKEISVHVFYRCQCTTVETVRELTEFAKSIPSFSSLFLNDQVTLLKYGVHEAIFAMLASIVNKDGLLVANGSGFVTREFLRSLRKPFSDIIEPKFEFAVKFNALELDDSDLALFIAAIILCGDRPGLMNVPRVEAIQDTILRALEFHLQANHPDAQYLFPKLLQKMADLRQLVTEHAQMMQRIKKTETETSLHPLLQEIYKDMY
structure (smiles),measurement,setting,value
c1ccc(CCCc2ccncc2)cc1,outcome,[1],inactive
same,outcome,[2],inactive
same,AC50,[3],45.4 µM (active)
same,outcome,[4],inactive
same,outcome,[5],inactive
same,outcome,[6],inactive
same,AC50,[7],13.9 µM (active)
same,outcome,[8],inactive
C=CC(C)(CCC=C(C)C)OC(=O)C(C)C (stereo unspecified),outcome,[1],inactive
same,outcome,[2],inactive
same,AC50,[3],100 µM (active)
same,outcome,[4],inactive
same,outcome,[5],inactive
same,outcome,[9],inactive
same,outcome,[6],inactive
same,outcome,[10],inactive
same,outcome,[7],inactive
same,AC50,[8],27.4 µM (active)
same,outcome,[11],inactive
N[C@H]1C(O)O[C@H](CO)[C@H](O)[C@@H]1O (stereo partly specified),outcome,[3],inactive
same,outcome,[4],inactive
same,outcome,[5],inactive
same,outcome,[6],inactive
CC[C@H]1OC(=O)[C@H](C)[C@@H](O[C@H]2C[C@@](C)(OC)[C@@H](O)[C@H](C)O2)[C@H](C)[C@@H](O[C@@H]2O[C@H](C)C[C@H](N(C)C)[C@H]2O)[C@](C)(O)C[C@@H](C)C(=NOCOCCOC)[C@H](C)[C@@H](O)[C@]1(C)O,outcome,[1],inactive
same,outcome,[2],inactive
same,outcome,[3],inactive
same,outcome,[4],inactive
same,outcome,[10],inactive
same,outcome,[12],inactive
same,outcome,[8],inactive
CCC(C)(C)C1CCCCC1OC(C)=O (stereo unspecified),outcome,[1],inactive
same,AC50,[3],134 µM (active)
same,outcome,[4],inactive
same,outcome,[5],inactive
same,outcome,[6],inactive
same,outcome,[10],inactive
same,outcome,[7],inactive
same,outcome,[8],inactive
same,outcome,[11],inactive
C=C(C)c1cccc(C(C)(C)N=C=O)c1,outcome,[1],inactive
same,outcome,[2],inactive
same,outcome,[4],inactive
same,outcome,[5],inactive
same,outcome,[10],inactive
same,AC50,[7],5.62 µM (active)
same,AC50,[8],0.0915 µM (active)
same,outcome,[11],inactive
CCOC(F)(F)C(F)(F)C(F)(F)C(F)(F)F,outcome,[1],inactive
same,outcome,[2],inactive
same,outcome,[3],inactive
same,outcome,[4],inactive
same,outcome,[6],inactive
same,outcome,[7],inactive
same,outcome,[8],inactive
COC(=O)/C=C\C(=O)O,outcome,[2],inactive
same,AC50,[3],43.3 µM (active)
same,outcome,[4],inactive
same,outcome,[5],inactive
same,outcome,[9],inactive
same,AC50,[7],35.2 µM (active)
same,outcome,[11],inactive
CC1=Nc2ccc3ccccc3c2C1(C)C,outcome,[1],inactive
same,outcome,[2],inactive
same,AC50,[3],100 µM (active)
same,outcome,[4],inactive
same,outcome,[9],inactive
same,AC50,[7],40.5 µM (active)
same,AC50,[8],2.65 µM (active)
same,outcome,[11],inactive
Cc1cccc(OCCOc2cccc(C)c2)c1,outcome,[1],inactive
same,outcome,[4],inactive
same,outcome,[5],inactive
same,outcome,[9],inactive
same,AC50,[7],25.7 µM (active)
same,outcome,[8],inactive
CCCCCCCCCCCCCCCC(=O)OCC,outcome,[1],inactive
same,outcome,[2],inactive
same,outcome,[3],inactive
same,outcome,[6],inactive
same,outcome,[10],inactive
same,outcome,[12],inactive
same,outcome,[8],inactive
same,outcome,[11],inactive
CCCCCCCCC(=O)OCC,outcome,[1],inactive
same,outcome,[2],inactive
same,outcome,[4],inactive
same,outcome,[5],inactive
same,outcome,[9],inactive
same,outcome,[10],inactive
same,outcome,[12],inactive
same,outcome,[7],inactive
same,outcome,[8],inactive
same,outcome,[11],inactive
O=CC1CC1,outcome,[1],inactive
same,outcome,[2],inactive
same,outcome,[3],inactive
same,outcome,[4],inactive
same,outcome,[5],inactive
same,outcome,[6],inactive
same,outcome,[12],inactive
same,outcome,[11],inactive
c1c[nH]cn1,outcome,[1],inactive
same,outcome,[2],inactive
same,outcome,[3],inactive
same,outcome,[4],inactive
same,outcome,[5],inactive
same,outcome,[10],inactive
same,outcome,[12],inactive
same,outcome,[7],inactive
same,outcome,[8],inactive
same,outcome,[11],inactive
same,outcome,[13],inactive
CC=CC(=O)N(CC)c1ccccc1C,outcome,[1],inactive
same,outcome,[3],inactive
same,outcome,[4],inactive
same,outcome,[5],inactive
same,outcome,[10],inactive
same,outcome,[7],inactive
same,outcome,[13],inactive
O=P(O)(O)Oc1ccccc1,outcome,[1],inactive
same,outcome,[2],inactive
same,outcome,[3],inactive
same,outcome,[4],inactive
same,outcome,[5],inactive
same,outcome,[9],inactive
same,outcome,[12],inactive
O=C1CCCC1,outcome,[1],inactive
same,outcome,[2],inactive
same,outcome,[3],inactive
same,outcome,[5],inactive
same,outcome,[10],inactive
same,outcome,[12],inactive
same,outcome,[11],inactive
same,outcome,[13],inactive
CCCCCCCOC(=O)CCC,outcome,[1],inactive
same,outcome,[2],inactive
same,outcome,[4],inactive
same,outcome,[6],inactive
same,outcome,[11],inactive
same,outcome,[13],inactive
CCCCCCCC/C=C\CCCCCCCC(=O)O,AC50,[3],100 µM (active)
same,outcome,[4],inactive
same,outcome,[5],inactive
same,AC50,[9],21.8 µM (active)
same,AC50,[6],100 µM (active)
same,AC50,[7],18.8 µM (active)
same,outcome,[8],inactive
O=C(Oc1ccccc1)c1ccc2ccccc2c1O,outcome,[1],inactive
same,AC50,[2],100 µM (active)
same,AC50,[3],18.3 µM (active)
same,AC50,[4],49 µM (active)
same,outcome,[5],inactive
same,outcome,[6],inactive
same,AC50,[7],15.9 µM (active)
same,AC50,[8],16.9 µM (active)
CCCCC(CC)CCC(CC(C)C)OS(=O)(=O)O (stereo unspecified),outcome,[1],inactive
same,AC50,[3],100 µM (active)
same,outcome,[4],inactive
same,outcome,[5],inactive
same,AC50,[7],36.6 µM (active)
same,AC50,[8],5.35 µM (active)
